Source: PubChem
Sampled rows, rich in hits. Any-hit rate of the full collection: about 8.3%.
MARV entry inh = inhibitors of Marburg virus binding or cell entry; Potency, µM (titrated, usually from 37.8 µM), without a hit: top-dose activity change, negative = inhibition, hits mostly inhibitors; AID 540276; 1.8% of 300,000 active; Marburg virus pseudotyped entry inhibition, cell reporter; calls by dose curve; tested in HEK293 cells; also: potency is read from the fitted curve at half-maximal effect
LASV entry inh = inhibitors of Lassa virus binding or cell entry; AID 540256; 1.2% of 300,000 active; Lassa virus pseudotype entry inhibition, cell reporter; Potency, µM (top dose mostly 37.9 µM), inactives show top-dose activity change, negative = inhibition, actives largely listed as inhibitors; calls by dose curve; tested in HEK293 cells; also: potency is read from the fitted curve at half-maximal effect; nearly all actives have a fitted effect of over 50% in size
HCMV inh = human cytomegalovirus inhibition. HFF cells, HCMV-luciferase reporter, 72 h; hits give low values. activity change, negative = inhibition, % at 57.5 µM. 4.5% of 410,000 active. AID 1259415; in the data active = activity change below about -60%; inconclusive = no clear call, values can overlap the other calls; inactive = above about -39%
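Cell-based, HFFs, 1000 cells/well, 16 h 37C; cpds in DMSO + HCMV-luc, MOI 1 PFU/cell; 72 h 37C; OneGlo luminescence after 5 min RT; norm. to buffer vs Salinomycin 10uM.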
FMDV antiviral = foot and mouth disease virus antiviral activity. FMDV antiviral cell-based qHTS. Potency, µM (highest dose often 57.9 µM), without a hit: at the top dose activity change, negative = inhibition, most hits filed as inhibitors. 1.2% of 410,000 active. AID 1159524; calls by dose curve; tested in HEK293T cells; also: read-out not given here; potency is read from the fitted curve at half-maximal effect; nearly all actives have a fitted effect of over 45% in size
Giardia FBPA inh = inhibitors of Giardia lamblia fructose-1,6-bisphosphate aldolase; A8B2U2; Potency, µM (series often up to 59.6 µM), for the others: at the top dose activity, negative = inhibition, most hits filed as inhibitors; 0.71% of 290,000 active; purified Giardia FBPA; also: potency is read from the fitted curve at half-maximal effect; nearly all actives have a fitted effect of over 55% in size
Target sequence (A8B2U2 whole entry, looked up): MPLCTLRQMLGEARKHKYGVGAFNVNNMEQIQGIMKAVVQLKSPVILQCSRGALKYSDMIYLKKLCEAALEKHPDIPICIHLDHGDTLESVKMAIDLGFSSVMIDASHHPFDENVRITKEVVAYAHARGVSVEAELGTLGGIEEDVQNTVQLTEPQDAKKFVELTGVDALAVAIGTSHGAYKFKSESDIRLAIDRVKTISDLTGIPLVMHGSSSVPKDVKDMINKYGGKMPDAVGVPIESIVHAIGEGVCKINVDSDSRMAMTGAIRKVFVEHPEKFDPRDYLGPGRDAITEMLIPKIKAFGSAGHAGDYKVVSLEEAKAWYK
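40 nM FBPA preincubated 10 min at RT with compound (up to 57.5 uM final), then substrate plus GAPDH/TPI/NAD/arsenate coupling and diaphorase/resazurin added. Fluorescence read after 20 min at RT, 525/598 nm.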
HCV inh = inhibitors of hepatitis C virus infection | Huh7.5.1 HCVcc-Cre infection, luciferase reporter, 44 h | Potency, µM (doses to about 41.8 µM), inactives show at the top dose activity change, negative = inhibition, hits mostly inhibitors | 3.4% of 340,000 active; also: potency is read from the fitted curve at half-maximal effect
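Cells seeded at 1,000/well and cultured 4 h, then compounds added followed by HCVcc-Cre virus (~0.5 moi). After 44 h further culture, luciferase substrate was added, plates held 15 min at room temperature, and luminescence read for 15 sec.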
The depositor's hits bear a star; [ ] = dose if it differs, or a comment. Unless noted, calls follow the shape of the dose curve; as a rule, active = well fitted curve in the direction sought with a large enough effect; inconclusive = small, poorly fitted or top-dose-only effect, or another doubt; inactive = no such curve, though single readings can be large; an effect the other way counts as inactive or inconclusive. % is scaled to controls: 0 for no effect and ±100 for the full control effect.

Results for COc1cc(NS(=O)(=O)c2cccc([N+](=O)[O-])c2)c2ncccc2c1 ?
Giardia FBPA inh: 16µM*

What do the screens show for `Cc1cccc(CNC(=O)c2c3n(c(C)cc2=O)-c2ccccc2SC(c2sccc2C)C3)n1` (stereo unspecified)?
FMDV antiviral: 0%

Results for COc1cc2c(cc1OC)C(COc1ccc([N+](=O)[O-])cc1)N(C(C)=O)CC2 (stereo unspecified) ?
HCMV inh: -38; FMDV antiviral: inconclusive; Giardia FBPA inh: -3%; HCV inh: 10µM*

Results for CC1(C)OCC(CSC2=C(SCC3COC(C)(C)O3)C(=O)c3ncccc3C2=O)O1 (stereo unspecified) ?
Giardia FBPA inh: 1.8µM*

Results for COc1ccc(Nc2nc(OC)nc(OC)n2)cc1 ?
HCMV inh: -26; FMDV antiviral: 27%; Giardia FBPA inh: 4%; HCV inh: 5%

What do the screens show for `COc1ccc(Nc2nc(N3CCCCC3)c3ccccc3n2)cc1`?
MARV entry inh: inconclusive; LASV entry inh: inconclusive; HCMV inh: -64*; FMDV antiviral: 25µM*; Giardia FBPA inh: 1%; HCV inh: inconclusive

Results for O=C(Nc1ccc(F)cc1)N1CCN(CCc2ccccc2)CC1 ?
MARV entry inh: -18%[46.1 µM]; LASV entry inh: 5%[46.1 µM]; HCMV inh: 3; FMDV antiviral: -9%; Giardia FBPA inh: 0%; HCV inh: -6%

What do the screens show for `N#CC(c1c(Cl)cccc1N1CCCCC1)N1CCCCC1` (stereo unspecified)?
HCMV inh: 13

How did Cc1ccccc1-n1nnnc1SCC(N)=O do in these assays?
MARV entry inh: inconclusive; LASV entry inh: -6%; HCMV inh: -4; FMDV antiviral: 0%; Giardia FBPA inh: 7%; HCV inh: 8%

How did CC(Cc1cccs1)NC(=S)Nc1ccc(Cl)cc1 (stereo unspecified) do in these assays?
MARV entry inh: inconclusive; LASV entry inh: -4%; HCMV inh: -92*; FMDV antiviral: 21%; Giardia FBPA inh: 1%; HCV inh: inconclusive

What do the screens show for `CCc1c(C)nc(SCC(N)=O)c(C#N)c1C`?
MARV entry inh: 8%; LASV entry inh: 8%; HCMV inh: -64*; Giardia FBPA inh: 4%; HCV inh: -14%

How did N#C/C(=C(/O)c1ccc([N+](=O)[O-])cc1)c1nnc2n1CCCCC2 do in these assays?
MARV entry inh: 12%[46.1 µM]; LASV entry inh: 13%; HCMV inh: -34; FMDV antiviral: -12%; Giardia FBPA inh: -24%; HCV inh: 3%

Results for C=CCNc1nc2c(c(=O)n(C)c(=O)n2C)n1Cc1ccc(F)cc1 ?
HCMV inh: -79*; FMDV antiviral: inconclusive; Giardia FBPA inh: 0%; HCV inh: 6.3µM*

Results for CN(CC1COc2ccccc2O1)c1nc(-c2cccnc2)nc2ccccc12 (stereo unspecified) ?
MARV entry inh: 2.6µM*; LASV entry inh: inconclusive; HCMV inh: -17; FMDV antiviral: 25µM*; Giardia FBPA inh: 1%; HCV inh: 11µM*

What do the screens show for `Cc1ccc(/C=C2\C(=O)Nc3ccccc32)o1`?
MARV entry inh: 20%; LASV entry inh: -8%; HCMV inh: -34; FMDV antiviral: 32%; Giardia FBPA inh: -22%; HCV inh: inconclusive

Results for Oc1ccc(Nc2nc(N3CCCC3)c3ccccc3n2)cc1 ?
MARV entry inh: 11µM*; LASV entry inh: inconclusive; HCMV inh: -66*; FMDV antiviral: -28%; Giardia FBPA inh: -8%; HCV inh: inconclusive

What do the screens show for `CCN1C(=O)c2ccc(C(=O)Nc3cccc(C(=O)O)c3)cc2C1=O`?
MARV entry inh: 16%; LASV entry inh: -7%; HCMV inh: -10; FMDV antiviral: 14µM*; Giardia FBPA inh: 13%; HCV inh: 28%

What do the screens show for `O=C(NC(=S)Nc1ccc(F)cc1)c1ccc2c(c1)OCCO2`?
MARV entry inh: inconclusive; LASV entry inh: 13µM*; HCMV inh: -34; FMDV antiviral: 0%; Giardia FBPA inh: -6%; HCV inh: inconclusive

Results for CCOC(=O)Nc1ccc2nc(Sc3ccc(Cl)cc3)sc2c1 ?
HCMV inh: -34; FMDV antiviral: -21%; Giardia FBPA inh: -12%; HCV inh: 14µM*

What do the screens show for `CC(C)c1nc(N(C)S(C)(=O)=O)nc(-c2ccc(F)cc2)c1/C=C/C(O)CC(O)CC(=O)O` (stereo unspecified)?
FMDV antiviral: 8%; Giardia FBPA inh: 4%

How did Cn1cnc([N+](=O)[O-])c1Oc1ccccc1 do in these assays?
MARV entry inh: inconclusive; LASV entry inh: -7%; HCMV inh: -10; FMDV antiviral: inconclusive; Giardia FBPA inh: 4%; HCV inh: inconclusive

What do the screens show for `Cc1cccc(C)c1N=CN1c2ccccc2-n2cccc2C1c1ccc([N+](=O)[O-])cc1` (stereo unspecified)?
HCMV inh: -6

What do the screens show for `CC1CCC(C(C)C)C(P(=O)(c2ccccc2)c2ccccc2)C1` (stereo unspecified)?
FMDV antiviral: -27%; Giardia FBPA inh: 0%

What do the screens show for `COc1ccc(-c2c(C)[nH]n3c(=O)c(Cc4ccccc4)c(C)nc23)cc1`?
MARV entry inh: inconclusive; LASV entry inh: inconclusive; HCMV inh: -88*; FMDV antiviral: -20%; Giardia FBPA inh: 10%; HCV inh: -16%

Results for Oc1ccccc1-c1cc(-c2ccccc2)n[nH]1 ?
HCMV inh: 14; FMDV antiviral: 18%; HCV inh: inconclusive

Results for Clc1cccc(N2CCN(c3ncnc4c3nc3n4CCCC3)CC2)c1 ?
MARV entry inh: inconclusive; LASV entry inh: 4%[46.1 µM]; HCMV inh: 53; FMDV antiviral: -6%

Results for COc1ccccc1-c1ccc(NC2CCCCC2)nn1 ?
MARV entry inh: inconclusive; LASV entry inh: 25%; HCMV inh: 50; FMDV antiviral: 47%; Giardia FBPA inh: -10%; HCV inh: 22µM*

What do the screens show for `Clc1ccc2[nH]cc(-c3nnnn3-c3ccc4ccccc4c3)c2c1`?
MARV entry inh: inconclusive; LASV entry inh: -18%; HCMV inh: -62*; FMDV antiviral: -1%; Giardia FBPA inh: 14%; HCV inh: inconclusive

Results for CCCCN(CCCNC(=O)c1cc(Nc2ccc(OC)c(OC)c2)nc2ccccc12)Cc1ccccc1 ?
MARV entry inh: inconclusive; LASV entry inh: inconclusive; HCMV inh: -18; FMDV antiviral: -10%

How did Cc1ccccc1-c1nc(CNC(=O)NC2CCCCC2)c(C)o1 do in these assays?
LASV entry inh: -7%[46.1 µM]; HCMV inh: 5; FMDV antiviral: 28%

Results for O=C(N/N=C1/C[C@@H](O)[C@@H](O)[C@@H]2[C@@H]3C(=O)N(C[C@@H]4CCCO4)C(=O)[C@H]3CC[C@H]12)OCc1ccccc1 ?
MARV entry inh: inconclusive; Giardia FBPA inh: -1%[12.9 µM]

What do the screens show for `COc1ccc(/C=N/NC(=O)c2cccnc2)cc1CN1CCOCC1`?
MARV entry inh: -5%; LASV entry inh: 1%; HCMV inh: 0; FMDV antiviral: 6%; Giardia FBPA inh: -1%; HCV inh: 9%
